Screening data as filed in PubChem BioAssay.
Most compounds without a hit are left out; they make up all but 6.8% or so of the library.
C diff growth = blocks growth of Clostridium difficile | Clostridium difficile clinical isolate growth, OD600, 24 h; hits give low values | growth activity, negative = inhibition, % at 16 µg/mL (by protocol) | 86,000 tested, 0.25% active | AID 1259249;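 active means mean growth activity at or below -80% and every replicate also at or below -80%; inconclusive means mean at or below -80% but some replicate above -80%; inactive means mean growth activity above -80%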;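 further: 0% = DMSO wells and -100% = levofloxacin 16 µg/mL wells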
T cruzi growth = T. cruzi proliferation inhibition | 77,000 tested, 5.9% active | T. cruzi beta-gal in NIH3T3, GalScreen luminescence, 90 h | inhibition, % at 8.34 µM;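 active means mean inhibition above about 93%, with at least 55% of replicates each passing it, limit read from the data, passing the limit was not always enough; inconclusive means only one of those two conditions holds; inactive means neither condition holds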
Pf Dd2 growth = inhibitors of Plasmodium falciparum Dd2 growth; activity change, % at 10 µM; P. falciparum Dd2 growth, SYBR Green, 72 h; hits give low values; AID 1159554; 94,000 tested, 2.3% active; in the data active means activity change below about -80%; inconclusive means no clear call, values can overlap the other calls
Starred values were filed as active, the others as inactive; ? = inconclusive; nt = no result shown; ! = not confirmed by another sample.

SMILES	C diff growth	T cruzi growth	Pf Dd2 growth
COc1ccc(CN(C)C[C@H]2Oc3c(NC(=O)Nc4ccc(C(F)(F)F)cc4)cccc3C(=O)N([C@@H](C)CO)C[C@H]2C)cc1	-101*	nt	-21
Cc1ccc(S(=O)(=O)N(C)C[C@H]2OCCCC[C@@H](C)Oc3ccc(NC(=O)c4ccccc4)cc3C(=O)N([C@H](C)CO)C[C@@H]2C)cc1	nt	44	-63
C[C@H]1CN([C@@H](C)CO)C(=O)c2c(c3ccccc3n2C)-c2ccccc2CO[C@H]1CN(C)S(=O)(=O)c1ccc(C(F)(F)F)cc1	-5	nt	-91*
CCCNC(=O)N1[C@H](C#N)[C@H](c2ccc(-c3cccc(OC)c3)cc2)[C@H]1CO	12	77	-85*
C[C@@H]1CCCCO[C@H](CN(C)CC2CC2)[C@H](C)CN([C@H](C)CO)C(=O)c2cc(NC(=O)c3ccccc3)ccc2O1	-4	15	-81*
C[C@@H]1CN([C@@H](C)CO)C(=O)c2cc(NC(=O)Nc3ccc4c(c3)OCO4)ccc2O[C@@H](C)CCCCO[C@H]1CN(C)C(=O)Nc1ccccc1	-1	27	-14
Cc1noc(C)c1S(=O)(=O)N(C)C[C@H]1OCCCC[C@H](C)Oc2ccc(NC(=O)c3ccccc3)cc2C(=O)N([C@@H](C)CO)C[C@@H]1C	8	67	-86*
CS(=O)(=O)N1[C@H](C#N)[C@@H](c2ccc(C#CC3CCCCC3)cc2)[C@@H]1CO	-1	89	-30
C[C@@H]1CN([C@H](C)CO)C(=O)Cc2cc(NC(=O)Nc3ccc(F)cc3)ccc2O[C@@H]1CN(C)Cc1ccccc1	9	75	-34
CN(C)C(=O)c1ccc(-c2ccc3c(c2)[C@H]2[C@H](CCN2S(=O)(=O)c2ccccc2)[C@H](CO)N3)cc1	-14	29	-34
O=C(C[C@H]1CC[C@H]2[C@@H](COC[C@H](O)CN2C(=O)Nc2ccc(Cl)cc2)O1)NCCc1ccncc1	56	78	0
Cc1ccccc1-c1ccc2c(c1)O[C@H](CN(C)Cc1ccncc1)[C@@H](C)CN([C@H](C)CO)S2(=O)=O	5	94	-68
O=C(C[C@H]1CC[C@H]2NC[C@H](O)COC[C@@H]2O1)NCCc1ccccc1	0	16	3
O=C(C[C@@H]1CC[C@@H]2[C@H](COC[C@@H](O)CN2C(=O)Nc2ccc(C(F)(F)F)cc2)O1)NCC1CCCCC1	58	nt	-16
O=C(NCC[C@H]1CC[C@@H](NS(=O)(=O)c2ccccc2)[C@@H](CO)O1)c1ccc2c(c1)OCO2	-2	68	-10
N#Cc1cccc(-c2ccc(C3[C@@H]4CN(Cc5ccccc5)C[C@H]3N4)cc2)c1 (stereo partly specified)	34	nt	-91*!
COc1ccccc1C#Cc1ccc2c(c1)[C@H]1[C@H](CCN1S(=O)(=O)c1cn(C)cn1)[C@@H](CO)N2	-13	nt	-22
COCC(=O)Nc1ccc2c(c1)C(=O)N(C)C[C@H](OC)[C@H](C)CN(Cc1ccncc1)[C@@H](C)CO2	nt	18	10
C/C=C/c1ccc([C@@H]2[C@H](CO)N(CC3CC3)C23CN(C(=O)c2ccc4c(c2)OCO4)C3)cc1	23	nt	-83*
COc1ccc(NC(=O)N(C)C[C@@H]2OCCCC[C@@H](C)Oc3ccc(NS(=O)(=O)c4ccccc4)cc3C(=O)N([C@@H](C)CO)C[C@@H]2C)cc1	12	95	-56
C[C@H]1CN([C@@H](C)CO)C(=O)c2cccc(NC(=O)c3nc4ccccc4s3)c2O[C@@H]1CN(C)Cc1ccc(C(=O)O)cc1	-3	25	-8
CCCC#Cc1ccc([C@H]2[C@H](C#N)N(C(=O)C3CCC3)[C@H]2CO)cc1	2	87	-32
O=C(NC1CCCC1)N1CCCCN2[C@H](C1)[C@H](c1ccc(-c3ccccc3)cc1)[C@@H]2CO	2	80	0
O=C(CC1CC1)N1CC2(C1)[C@@H](c1ccccc1)[C@H](CO)N2C(=O)c1cnccn1	9	nt	28
C[C@@H]1CN([C@H](C)CO)C(=O)c2cc(NS(=O)(=O)c3cccs3)ccc2O[C@@H]1CN(C)Cc1ccc(C(=O)Nc2ccccc2N)cc1	2	nt	-87*
SMILES	C diff growth	T cruzi growth	Pf Dd2 growth
COc1ccc2c3c(n(C)c2c1)[C@@H](CO)NCC31CN(C(=O)c2ccc(F)cc2)C1	nt	nt	69
COc1ccc(S(=O)(=O)Nc2ccc3c(c2)CC(=O)N([C@@H](C)CO)C[C@H](C)[C@H](CN(C)S(=O)(=O)c2ccc(OC)cc2)O3)cc1	5	3	-86*
C[C@@H]1CN([C@H](C)CO)C(=O)c2cc(NS(=O)(=O)c3ccccc3)ccc2O[C@@H](C)CCCCO[C@H]1CN(C)S(=O)(=O)c1ccccc1	nt	55	-19
Fc1cccc(CN2C[C@@H]3N[C@H](C2)C3c2ccc(-c3ccccc3)cc2)c1 (stereo partly specified)	-99*	nt	3
CC(C)NC(=O)NCC[C@@H]1CC[C@H](NS(=O)(=O)c2ccc(Oc3ccccc3)cc2)[C@@H](CO)O1	nt	10	11
COc1cccc(C#Cc2ccc([C@@H]3[C@H](CO)N4C(=O)CN(C(=O)c5ccccc5)C[C@@H]34)cc2)c1	-2	nt	-16
N#Cc1ccc(-c2ccc([C@@H]3[C@@H]4CN(S(=O)(=O)Cc5ccccc5)C[C@H]3N4)cc2)cc1	30	nt	-86*
C[C@H](CO)N1C[C@H](C)[C@H](CN(C)Cc2ccccc2)Oc2ccc(NS(=O)(=O)c3ccc(F)cc3)cc2CC1=O	-19	72	-41
N#C[C@@H]1[C@H](c2ccccc2-c2ccc(F)cc2)[C@H](CO)N1C(=O)NC1CCCC1	-6	nt	-92*
COc1ccc(NC(=O)Nc2ccc3c(c2)C(=O)N([C@@H](C)CO)C[C@H](C)[C@H](CN(C)Cc2ccccc2)OCCCC[C@H](C)O3)cc1	0	90	-53
C/C=C/c1ccc([C@@H]2[C@H](CO)N3C(=O)CN(Cc4ccc(F)cc4)C[C@@H]23)cc1	8	nt	-9
COc1ccc2c3c(n(C)c2c1)[C@@H](CO)N(CC1CCCC1)CC31CCN(C(=O)CN(C)C)CC1	5	nt	-85*
O=C(NC1CCCCC1)N1CC(=O)N2[C@H](CO)[C@@H](c3ccc(-c4cccnc4)cc3)[C@H]2C1	-2	nt	20
C[C@H](CO)N1C[C@H](C)[C@@H](CN(C)Cc2ccc(-c3ccccc3)cc2)Oc2ccc(NS(=O)(=O)c3ccccc3)cc2C1=O	29	34	11
